Screens from PubChem.
Rows were chosen to be rich in hits. Some 3.6% of all compounds tested hit in one or more screens of this group.
MITF TRPM1 HTS: activators of MITF-driven TRPM1 promoter reporter, primary screen, cell-based, SK-MEL-5, luciferase, single point | SK-MEL-5 TRPM1-promoter luciferase, 24 h; % of positive control, neutral wells = 0 | activation, % at 12.5 µM | 300,000 compounds, 0.75% hits | AID 588334, 2011;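 active = mean activation of at least 80% with every replicate also reaching 80%; inconclusive = mean reaches 80% but some replicate falls short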;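 also: 0% = neutral control wells and 100% = parthenolide positive control wells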
Wnt act: Wnt/beta-catenin pathway activators, primary screen, cell-based, plate reader, single point; Wnt/beta-catenin reporter cell assay, activator; activation, % at 9.35 µM; 300,000 compounds, 1.2% hits; in the data active = activation above about 30%, passing the limit was not always enough; inconclusive = no clear call, values can overlap the other calls;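 also: 0% = neutral control wells and 100% = positive control wells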
APOBEC3A inh: APOBEC3A ssDNA deaminase inhibitors, primary screen, selectivity assay for APOBEC3G inhibitor project, biochemical, FAM/TAMRA oligo cleavage fluorescence; DNA dC->dU-editing enzyme APOBEC-3A (Homo sapiens), P31941; recombinant A3A, FAM/TAMRA ssDNA deamination fluorescence; inhibition, % at 20 µM; 330,000 compounds, 0.41% hits; AID 493011, 2011;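 active = at least 40% inhibition at 20 µM here, with at most 30% in a related deaminase screen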;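 also: plate controls were A3A with DMSO for no effect and wells lacking A3A enzyme for full effect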
Target sequence (P31941 whole entry, looked up): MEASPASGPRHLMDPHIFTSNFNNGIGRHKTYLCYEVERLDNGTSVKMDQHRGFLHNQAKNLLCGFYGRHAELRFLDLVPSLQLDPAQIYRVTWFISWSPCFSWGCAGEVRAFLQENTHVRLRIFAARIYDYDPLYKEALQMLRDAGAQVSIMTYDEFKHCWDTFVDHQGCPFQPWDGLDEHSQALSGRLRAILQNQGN
A3G deaminase: APOBEC3G DNA deaminase inhibitors, primary screen, biochemical, fluorescence, single-stranded DNA substrate, uHTS; inhibition, % at 20 µM; recombinant A3G, ssDNA deamination FAM/TAMRA fluorescence; 330,000 compounds, 0.28% hits; AID 493012, 2011; DNA dC->dU-editing enzyme APOBEC-3G (Homo sapiens), Q9HC16;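 active = inhibition of at least 40% at 20 µM, with no more than 30% in the related APOBEC3A deaminase screen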;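 also: plate controls were DMSO wells with A3G for no effect and wells lacking A3G enzyme for full effect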
PHOSPHO1 inh: PubChem AID 1565 | Phosphoethanolamine/phosphocholine phosphatase (Homo sapiens), Q8TCT1 | recombinant PHOSPHO1, absorbance phosphatase assay | inhibition, % at 13.3 µM | 290,000 compounds, 1.1% hits; in the data active = inhibition above about 60%
Target sequence (Q8TCT1 whole entry, looked up): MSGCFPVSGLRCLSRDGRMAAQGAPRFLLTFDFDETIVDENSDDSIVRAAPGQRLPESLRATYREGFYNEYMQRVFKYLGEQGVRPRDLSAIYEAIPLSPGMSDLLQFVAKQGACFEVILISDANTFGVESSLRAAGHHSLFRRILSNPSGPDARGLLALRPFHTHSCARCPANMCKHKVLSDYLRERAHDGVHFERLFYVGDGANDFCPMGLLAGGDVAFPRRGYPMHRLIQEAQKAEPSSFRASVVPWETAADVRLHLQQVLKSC
esBAF inh: Bmi1 luciferase reporter increase in mESCs, primary screen, esBAF inhibitor project, mouse ES cells, Bmi1 luciferase knock-in, single point | reporter increase, % at 12.5 µM | AID 602393, 2012 | 350,000 compounds, 2% hits | 24 h; 100% = twice the neutral-well signal; in the data active = activation above about 40%; inconclusive = no clear call, values can overlap the other calls;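 also: 0% = median of the plate's neutral control wells and 100% = double that signal; a rise in the Bmi1 reporter signal indicates esBAF inhibition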
An asterisk follows results filed as active; ? = inconclusive; nt = no result shown.

SMILES	MITF TRPM1 HTS	Wnt act	APOBEC3A inh	A3G deaminase	PHOSPHO1 inh	esBAF inh
Cc1ccnc(NC(=O)c2cc3cc(F)ccc3s2)c1	52.2	37.6*	-5.7	-9.0	0.0	17.2
CC(C)(C)NC(=O)C(c1ccccc1)N(Cc1ccco1)C(=O)c1csnn1 (stereo not given)	-1.9	nt	0.7	-0.5	10.6	2.6
O=C1C(=Cc2cccs2)CCc2ccccc21	nt	47.8*	nt	nt	nt	nt
COc1ccccc1Cc1nc(-c2cccnc2)no1	nt	38.4*	-3.5	-7.4	11.7	nt
O=C(Nc1cccc(-c2csc(Nc3cccc(C(F)(F)F)c3)n2)c1)c1ccccc1	-9.3	0.2	-0.3	-7.0	35.3	-2.5
COCCn1c(SCCN2CCOCC2)nc2c1c(=O)[nH]c(=O)n2C	4.2	0.2	-1.4	12.2	63.2*	-2.0
Cc1ccc(-c2csc(N/N=C/c3ccco3)n2)c(C)c1	43.5	nt	1.7	-4.0	-24.5	68.7*
CCn1c(NN)nc2sc3c(c2c1=O)CCC3	3.5	nt	0.6	3.8	86.5*	-3.5
COc1ccc(-c2nc(NC3=NCCCCC3)sc2C)cc1	8.9	-20.3	-1.6	-4.6	57.8	nt
CC(C)NC(=O)N(C)C[C@H]1Oc2cc(-c3ccncc3)ccc2S(=O)(=O)N([C@H](C)CO)C[C@H]1C	nt	nt	nt	nt	nt	-5.0
Cc1cc(C)cc(NC(=O)Nc2ccc3c(c2)C(=O)N(C)[C@@H]2CC[C@H](CC(=O)O)O[C@H]2CO3)c1	nt	nt	nt	nt	nt	0.9
Cc1noc(C)c1S(=O)(=O)Nc1ccc2c(c1)CC(=O)N([C@@H](C)CO)C[C@@H](C)[C@@H](CN(C)C(=O)Nc1ccc3c(c1)OCO3)O2	nt	nt	nt	nt	nt	-1.2
CCCNC(=O)N(C)C[C@@H]1Oc2cc(C#CC(C)(C)O)ccc2S(=O)(=O)N([C@@H](C)CO)C[C@@H]1C	nt	nt	nt	nt	nt	0.6
C#CCN(CC=C)C(=O)CCc1nnc(COc2ccccc2)o1	38.5	-5.9	1.3	-6.3	1.2	58.9*
CN(C)S(=O)(=O)c1cccc(-c2cn3cccnc3n2)c1	-2.9	-2.1	0.1	-4.0	20.3	nt
O=[N+]([O-])c1ccccc1CSc1nnc2ccccn12	33.6	4.6	-2.5	-3.4	28.3	62.7*
Fc1ccc(-n2nnc(-c3ncc[nH]3)n2)cc1	nt	nt	-5.3	-7.7	nt	nt
COc1ccc2c(c1)CCc1c-2n[nH]c1C(=O)NCCC(C)C	55.4	30.6*	29.1	-6.5	nt	2.3
CCC(C)(C)C1CCc2[nH]nc(C(=O)NC3CCCCC3)c2C1 (stereo not given)	33.8	5.2	-5.9	-1.6	nt	57.6*
O=C(NCCc1ccccc1)Nc1ccc2c(c1)OCO2	34.0	12.8	-1.3	1.6	48.4	nt
O=C1CCn2nc(-c3ccc(Cl)cc3)cc2N1	28.5	-4.2	-0.7	-4.4	-6.2	48.2*
C[C@H](CO)N1C[C@H](C)[C@H](CN(C)S(=O)(=O)c2cccs2)Oc2ccc(NC(=O)CCC(F)(F)F)cc2CC1=O	nt	nt	nt	nt	nt	-0.2
O=C(Nc1ccc(OC(F)F)c(Cl)c1)c1cccc(OC(F)F)c1	88.0*	nt	-7.0	-7.1	9.5	21.1
CCOC(=O)N1CCN(C(=O)c2ccc3nc(N4CCC(C)CC4)sc3c2)CC1	10.7	nt	5.3	-2.1	-5.3	57.7*
Cc1cccnc1NC(=S)Nc1ncccc1C	101.3*	28.4	-1.6	-4.2	29.8	38.3
CO[C@H]1CN(C)C(=O)c2cc(NC(=O)c3cccc(F)c3)ccc2OC[C@H](C)N(C(C)=O)C[C@H]1C	nt	nt	nt	nt	nt	-4.6
COc1ccccc1-c1cn(CC[C@H]2CC[C@H](NS(=O)(=O)c3ccccc3C)[C@H](CO)O2)nn1	nt	nt	nt	nt	nt	1.6
CC(=O)c1ccc(NC(=O)CNCc2cccs2)cc1	66.9	14.3	3.3	-1.2	39.9	54.2*
COc1cc(OC)c(NC(=O)c2cccc(F)c2)cc1Cl	-6.4	-0.1	-3.9	-7.8	13.5	nt
